Assay results as given in PubChem BioAssay AID2016 (NMMLSC, 2009).
The whole screen tested about 330,000 compounds, of which about 1,700 (0.52%) were called active. The sample holds actives, similar compounds and a random draw of the others, so the mix is not that of the screen.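 The calls were made as follows: active = GFP response versus DMSO above a set limit, roughly screen mean plus 3 SD (cut at about 180% in these data); inconclusive = fewer than 70 cells counted for a yeast strain; inactive = the rest.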

Experiment: TOR pathway GLN3 branch reporter MEP2-GFP changes – S. cerevisiae, multiplex flow cytometry, MLPCN library, primary screen (AID 2016);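 also: median GFP fluorescence of the barcode-gated MEP2-GFP cells per well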
Conditions: S. cerevisiae MEP2-GFP strain, 3 h, at 10 µM, active compounds read high, 100% = DMSO control level

SMILES | GFP response vs DMSO
CCc1ccccc1NC(=O)CSc1nnc([C@@H](NC(=O)OC(C)(C)C)C(C)CC)o1 (some centres not stated) | 193% [may fluoresce violet] (active)
CCCCCCNCCn1cnc2c(N)ncnc21 | 97.1% (inactive)
Cc1cc(C)c2c(-c3ccc(F)cc3)c(C#N)c(=O)n(C)c2n1 | 95.2% (inactive)
COC(=O)C(C)n1cnc2c(nnn2-c2ccc(F)cc2)c1=O (configuration not stated) | 95.3% (inactive)
O=C(OCC(=O)N1CCCCCC1)c1ccc(Cl)nc1 | 105% (inactive)
CC(=O)c1cccc(OCc2cc(C(=O)NC(C)Cc3cccnc3)no2)c1 (configuration not stated) | 92.2% (inactive)
COc1ccc(CCNC(=O)CS(=O)(=O)Cc2nc(-c3ccc(C)cc3)oc2C)cc1OC | 186% (active)
COC(=O)Nc1ncc(CN2C(=O)c3ccccc3C2=O)s1 | 109% (inactive)
C/C(=N\NC(=O)c1cccnc1)c1ccc(-n2ccnc2)cc1 | 89.5% (inactive)
COc1ccc(C(=O)N(Cc2ccccc2)c2ccc(C)cc2)cc1S(=O)(=O)N1CCOCC1 | 103% (inactive)
COc1ccccc1CN1CCCC(N2CCN(c3ccc(F)cc3)CC2)C1 (configuration not stated) | 485% [may fluoresce violet] (active)
COc1cc(C(=O)Nn2c(O)c(C3=c4ccccc4=NC3=O)sc2=S)ccc1O | 96.1% (inactive)
COc1ccc(OC)c(NC(=O)CSc2nc(-c3ccccc3)cc(=O)[nH]2)c1 | 107% (inactive)
COc1cc(CCC(=O)Nc2ccncc2Cl)cc(OC)c1OC | 101% (inactive)
COc1ccc2c(c1)C(=C(C#N)C#N)C(=O)N2CCc1ccccc1 | 103% (inactive)
COc1ccccc1Nc1nnc(SC(C)C(=O)NC2CC2)s1 (configuration not stated) | 100% (inactive)
Cc1cccc(-c2nc(CS(=O)CC(=O)NC(C)CCc3ccccc3)c(C)o2)c1 (configuration not stated) | 98.7% (inactive)
O=C(CSc1n[nH]c(=O)n1-c1ccccc1)Nc1ccccc1C(F)(F)F | 109% (inactive)
COc1ccc(CSc2nnnn2-c2ccc(C(=O)O)cc2)cc1 | 114% (inactive)

SMILES | GFP response vs DMSO
C=CCC[C@@H](Cc1ccc(F)cc1)C(=O)O[C@H](CNC(=O)[C@H](CC=C)CC(=O)N(CCO)Cc1ccccc1)c1ccccc1 | 104% (inactive)
O=C(Nc1ccccc1)c1ccc2nsnc2c1 | 100% (inactive)
O=[N+]([O-])c1ccc(N2CCN(S(=O)(=O)c3ccc4ccccc4c3)CC2)cc1NCc1ccco1 | 91.1% (inactive)
CC(=O)N1c2ccc(S(=O)(=O)NCCC(=O)N(C)C3CCCCC3)cc2CC1C (configuration not stated) | 104% (inactive)
C/C(=N/NS(=O)(=O)c1ccccc1)c1ccc(NC(=O)C(F)(F)F)cc1 | 219% (active)
CN(C)S(=O)(=O)c1cc(C(=O)Nc2ccn(C)n2)c(Cl)cc1Cl | 7710% [may fluoresce green] (active)
O=c1c2ccccc2nc(N/N=C/c2ccccc2)n1O | 95.1% (inactive)
CCCS(=O)(=O)Nc1ccc(-c2cn3c(n2)SCC3)cc1 | 255% [may fluoresce violet] (active)
CC(C)(C)OC(=O)c1c(N)n(CCCN2CCCC2=O)c2nc3ccccc3nc12 | 107% (inactive)
O=C(Nc1ccc(F)c([N+](=O)[O-])c1)C1CC(=O)N(Cc2ccccc2)C1 (configuration not stated) | 101% (inactive)
Cc1ccc(C23CC4CC(CC(C(=O)NCC(=O)O)(C4)C2)C3)cc1 | 292% [may fluoresce violet] (active)
COc1cccc(N(C(=O)CNC(=O)c2ccco2)C(C(=O)NC2CCCCC2)c2cccnc2)c1 (configuration not stated) | 104% (inactive)
Cc1ccc(C(=O)Nc2c(C#N)c(C)c(C)n2Cc2ccccc2)cc1 | 364% [may fluoresce violet] (active)
CCOCc1nnc(NC(=O)CCC2CCCCC2)s1 | 110% (inactive)
CN1CCN(C(=O)Cn2c(C(F)(F)F)nc3ccccc32)CC1 | 103% (inactive)
C=CCNC(=O)C12CC3CC(C1)CC(C(=O)NCC=C)(C3)C2 | 106% (inactive)
OCC[C@H]1C[C@@H](O)[C@H](O)[C@]2(OCCCc3ccccc32)O1 | 96.7% (inactive)
CCOC(=O)C1CCN(C(=O)Cc2c(C(=O)O)[nH]c3ccccc23)CC1 | 105% (inactive)
CCOC(=O)c1[nH]c(C)c(C(=O)OCC(=O)N2c3ccccc3CC2C)c1C (configuration not stated) | 105% (inactive)

SMILES | GFP response vs DMSO
CCOc1ccc(Br)cc1CSC(=N)N | 103% (inactive)
CCOC(=O)c1nnn(-c2nonc2-n2cccc2)c1CN1CCOCC1 | 92.2% (inactive)
CCOC(=O)c1c(CN2CCOCC2)n(-c2ccccc2)c2ccc(O)cc12 | 240% [may fluoresce violet] (active)
CCC(Oc1ccccc1)C(=O)NCc1cccnc1 (configuration not stated) | 101% (inactive)
O=C(C1Cc2ccccc2CN1C(=O)c1ccco1)N1CCN(c2ccccc2)CC1 (configuration not stated) | 93.4% (inactive)
CCC(C)(C)c1ccc(OCC(=O)N(C)C)c(C(C)(C)CC)c1 | 108% (inactive)
COCCN(C(=O)CCC(=O)Nc1ccccn1)C(C(=O)NCCC(C)C)c1ccc(OC)cc1 (configuration not stated) | 107% (inactive)
COc1ccc2cc1Oc1ccc(cc1)C[C@H]1c3cc(c(OC)cc3CCN1C)Oc1c(O)c(OC)cc3c1[C@H](C2)N(C)CC3 | 99.2% (inactive)
COc1ccc(CN2CCCC(C(=O)c3ccc(Cl)cc3)C2)cc1Cn1cncn1 (configuration not stated) | 99.8% (inactive)
Cc1nc(-c2ccc(F)cc2)c(CC(=O)Nc2cc(S(=O)(=O)N3CCCCC3)ccc2C)s1 | 105% (inactive)
COc1ccc(Cl)cc1NC(=O)COC(=O)C(CC(C)C)N1C(=O)C2CC=CCC2C1=O (configuration not stated) | 90.8% (inactive)
COc1cccc(NC(=O)C(Sc2nnnn2C)c2ccccc2)c1 (configuration not stated) | 100% (inactive)
CSc1ncccc1C(=O)NCc1ccccc1Cl | 107% (inactive)
COc1ccccc1NS(=O)(=O)c1ccc(C)c(C(=O)NCC(c2ccco2)N(C)C)c1 (configuration not stated) | 104% (inactive)
CN(c1ccccc1)c1ccc(/C=c2\s/c(=C(/C#N)C(=O)C(C)(C)C)n(Cc3ccco3)c2=O)cc1 | 343% (active)
O=C(c1ccco1)N(Cc1nc2ccccc2c(=O)[nH]1)C1CCCC1 | 271% [may fluoresce violet] (active)
CCc1ccc2nc(N(CCCN(C)C)C(=O)c3ccc4c(c3)OCCO4)sc2c1 | 104% (inactive)
Oc1ccccc1C1=NN(c2ccccc2)C(c2ccccc2)C1 (configuration not stated) | 107% (inactive)
Cc1cccc(NC(=O)c2ccc3nsnc3c2)c1C | 100% (inactive)
